Experimental data as given in PubChem BioAssay (EPA / NIEHS).
Active and inactive are the calls of the source. Rule for the calls: active = hit-call score of the fitted dose curve at least 0.9, where 1 is the maximum; inactive = score below 0.9.

Experiment: ATG_PBREM_CIS: Attagene CIS-FACTORIAL HepG2 Assay for human Phenobarbital-responsive Enhancer Module (PBREM) (AID 2282955)
Conditions: HepG2 PBREM cis-reporter, Attagene multiplexed transcription; actives raise or lower the signal
Method in brief: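 Reporter mRNA read by RT-PCR, 6-FAM primer extension, HpaI digestion and capillary electrophoresis. Transfected HepG2 cells, 24 h compound exposure. Gain or loss of signal fitted bidirectionally relative to DMSO baseline.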

With `CC(C)C[C@H]1C(=O)N2CCC[C@H]2[C@]2(O)O[C@](NC(=O)[C@@H]3C=C4c5cccc6[nH]c(Br)c(c56)C[C@H]4N(C)C3)(C(C)C)C(=O)N12` as the molecule, how does the AC50 read?
Its AC50 is 0.744 µM (active).

With `C=CC(C)(CCC=C(C)C)OC=O` (stereo not given) as the molecule, how does the outcome read?
The outcome was “inactive”.

Which outcome does the source give for `NC(=O)Nc1ccc(Cl)cc1` here?
Its outcome is “inactive”.

For `O=C(O)c1ccc(C(=O)O)cc1`, which outcome is on record?
Its outcome is “inactive”.

With `Cc1ccc(C(=O)O)o1` as the molecule, how does the outcome read?
The outcome was “inactive”.

With `CC(C)(C)NC(N)=O` as the molecule, how does the outcome read?
Its outcome is “inactive”.

For `O=S(=O)(O)c1cccc2c(S(=O)(=O)O)cccc12`, which outcome is on record?
Its outcome is “inactive”.

For `CCC/C=C/C=O`, which outcome is on record?
The outcome was “inactive”.

Which outcome does the source give for `Nc1ccc(S(N)(=O)=O)cc1` here?
The outcome was “inactive”.

Which outcome does the source give for `O=C(Cl)c1cccc(C(=O)Cl)c1` here?
The outcome was “inactive”.

For `O=c1cc(-c2ccccc2)oc2cc(O)cc(O)c12`, which outcome is on record?
The outcome was “inactive”.

Which outcome does the source give for `CCCc1ccccc1O` here?
The outcome was “inactive”.

For `NC(N)=NC(=O)c1nc(Cl)c(N)nc1N`, which outcome is on record?
Its outcome is “inactive”.

For `CCCCN`, which outcome is on record?
The outcome was “inactive”.

For `CC1=CCC(O)(C(C)C)CC1` (stereo not given), which outcome is on record?
The outcome was “inactive”.

Which outcome does the source give for `CN(C)c1ccc(O)c2c1C[C@H]1C[C@H]3[C@H](N(C)C)C(=O)C(C(N)=O)=C(O)[C@@]3(O)C(=O)C1=C2O` here?
The outcome was “inactive”.

Which outcome does the source give for `O=C(O)CN(CCN(CC(=O)O)CC(=O)O)CCN(CC(=O)O)CC(=O)O` here?
Its outcome is “inactive”.

With `O=C=NC1CCC(CC2CCC(N=C=O)CC2)CC1` (stereo not given) as the molecule, how does the AC50 read?
Its AC50 is 63.1 µM (active).

With `CC1CC(OC(=O)c2ccccc2O)CC(C)(C)C1` (stereo not given) as the molecule, how does the outcome read?
The outcome was “inactive”.

Which outcome does the source give for `CC(C)CCCCCCCOC(=O)c1ccc(C(=O)OCCCCCCCC(C)C)c(C(=O)OCCCCCCCC(C)C)c1` here?
The outcome was “inactive”.

For `CN(C)C(=N)N=C(N)N`, which outcome is on record?
The outcome was “inactive”.

For `Cc1cccc(Nc2ccccc2C(=O)O)c1C`, which outcome is on record?
The outcome was “inactive”.

For `CCc1ccc(C=O)cc1`, which outcome is on record?
The outcome was “inactive”.

For `Cc1ccccc1C=O`, which outcome is on record?
The outcome was “inactive”.

Which outcome does the source give for `Cc1ccc(O)c(C(C)(C)C)c1` here?
The outcome was “inactive”.
